# PMC7862700, “An all-to-all approach to the identification of sequence-specific readers for epigenetic DNA modifications on cytosine”
# Legend:
# Assay in all cases: DAPPL (digital affinity profiling via proximity ligation, sequencing); 10 mM Tris-HCl pH 7.5, 50 mM NaCl, 1 mM DTT, 4% glycerol, room temperature, 30 min; GST-TFs on glutathione beads, 16-mer random dsDNA library, 0.1% formaldehyde crosslink after washing; high values mean tight binding
# FEV = biological target: T1, FEV (Homo sapiens, UniProt Q99581 1-238); conditions: protein: recombinant; tags: N-terminal GST; dsDNA, one strand shown
# T1 sequence: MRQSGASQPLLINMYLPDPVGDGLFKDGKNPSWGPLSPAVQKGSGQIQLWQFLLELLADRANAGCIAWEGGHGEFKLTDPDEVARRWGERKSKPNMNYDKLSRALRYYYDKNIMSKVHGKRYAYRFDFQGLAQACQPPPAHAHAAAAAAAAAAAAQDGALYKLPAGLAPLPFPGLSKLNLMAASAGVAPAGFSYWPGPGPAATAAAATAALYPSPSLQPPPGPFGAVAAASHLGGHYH
# Procedure, shortened: (§1)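 In yeast, human transcription factors were expressed with a GST fusion, then pulled down on glutathione beads and given DNA barcodes. Pooled with a tag-only sample, they were exposed to 200 nmole of a 16-mer random double-stranded DNA library (Tris/NaCl/DTT/glycerol buffer, room temperature, 30 min), washed, crosslinked with 0.1% formaldehyde, proximity-ligated using BsaI/T4 ligase for 1 h at 37 °C, PCR-amplified and read on an Illumina NextSeq500. Each hexamer's frequency of reads for a factor, divided by the matching frequency for the tag-only sample, gives the binding signal.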
# ETV5 = ETV5 (Homo sapiens, UniProt P41161 1-510); conditions: protein: recombinant; tags: N-terminal GST; dsDNA, one strand shown
# Chain of ETV5 (P41161 whole entry): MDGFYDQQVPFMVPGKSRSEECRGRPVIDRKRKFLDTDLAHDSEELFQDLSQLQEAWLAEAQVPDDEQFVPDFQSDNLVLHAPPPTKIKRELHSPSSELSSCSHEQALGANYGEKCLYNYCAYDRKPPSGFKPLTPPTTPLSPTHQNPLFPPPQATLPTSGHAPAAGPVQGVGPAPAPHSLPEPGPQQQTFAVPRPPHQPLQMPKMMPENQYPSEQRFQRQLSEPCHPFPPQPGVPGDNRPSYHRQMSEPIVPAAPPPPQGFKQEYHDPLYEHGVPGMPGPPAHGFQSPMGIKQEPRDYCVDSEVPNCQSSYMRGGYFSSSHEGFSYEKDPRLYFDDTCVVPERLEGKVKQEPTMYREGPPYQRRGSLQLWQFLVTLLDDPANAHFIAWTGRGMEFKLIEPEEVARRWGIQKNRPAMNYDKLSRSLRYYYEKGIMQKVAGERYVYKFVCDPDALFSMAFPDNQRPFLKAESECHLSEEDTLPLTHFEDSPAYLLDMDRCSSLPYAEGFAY
# Procedure, shortened: as §1
# HSF1 = HSF1 (Homo sapiens, UniProt Q00613 1-529); conditions: protein: recombinant; tags: N-terminal GST; chain copies: 3; dsDNA, one strand shown
# Chain of HSF1 (Q00613 whole entry): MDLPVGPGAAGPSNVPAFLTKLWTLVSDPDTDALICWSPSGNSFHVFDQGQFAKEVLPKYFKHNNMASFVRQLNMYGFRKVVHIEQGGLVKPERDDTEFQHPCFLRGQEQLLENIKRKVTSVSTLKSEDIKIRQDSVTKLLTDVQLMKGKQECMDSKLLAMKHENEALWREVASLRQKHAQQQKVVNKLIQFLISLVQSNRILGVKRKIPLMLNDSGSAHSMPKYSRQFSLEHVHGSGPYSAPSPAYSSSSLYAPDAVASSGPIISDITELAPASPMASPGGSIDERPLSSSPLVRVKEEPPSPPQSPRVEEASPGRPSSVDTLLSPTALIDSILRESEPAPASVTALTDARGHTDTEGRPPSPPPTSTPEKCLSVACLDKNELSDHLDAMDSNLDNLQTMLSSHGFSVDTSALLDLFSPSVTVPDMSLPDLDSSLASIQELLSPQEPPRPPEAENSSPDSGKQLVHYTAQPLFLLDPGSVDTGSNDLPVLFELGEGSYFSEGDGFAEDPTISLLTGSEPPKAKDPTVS
# Procedure, shortened: as §1
# SPIC = biological target: T2, SPIC (Homo sapiens, UniProt Q8N5J4 1-248); conditions: protein: recombinant; tags: N-terminal GST; dsDNA, one strand shown
# T2 sequence: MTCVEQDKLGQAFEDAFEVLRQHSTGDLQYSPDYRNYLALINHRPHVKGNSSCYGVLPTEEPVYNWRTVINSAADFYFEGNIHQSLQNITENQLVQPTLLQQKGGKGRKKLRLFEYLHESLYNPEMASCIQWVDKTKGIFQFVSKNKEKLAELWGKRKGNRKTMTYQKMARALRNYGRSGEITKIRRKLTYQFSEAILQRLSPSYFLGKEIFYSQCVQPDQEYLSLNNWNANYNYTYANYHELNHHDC
# Procedure, shortened: as §1
# ELF4 = ELF4 (Homo sapiens, UniProt Q99607 1-663); conditions: protein: recombinant; tags: N-terminal GST; dsDNA, one strand shown
# Chain of ELF4 (Q99607 whole entry): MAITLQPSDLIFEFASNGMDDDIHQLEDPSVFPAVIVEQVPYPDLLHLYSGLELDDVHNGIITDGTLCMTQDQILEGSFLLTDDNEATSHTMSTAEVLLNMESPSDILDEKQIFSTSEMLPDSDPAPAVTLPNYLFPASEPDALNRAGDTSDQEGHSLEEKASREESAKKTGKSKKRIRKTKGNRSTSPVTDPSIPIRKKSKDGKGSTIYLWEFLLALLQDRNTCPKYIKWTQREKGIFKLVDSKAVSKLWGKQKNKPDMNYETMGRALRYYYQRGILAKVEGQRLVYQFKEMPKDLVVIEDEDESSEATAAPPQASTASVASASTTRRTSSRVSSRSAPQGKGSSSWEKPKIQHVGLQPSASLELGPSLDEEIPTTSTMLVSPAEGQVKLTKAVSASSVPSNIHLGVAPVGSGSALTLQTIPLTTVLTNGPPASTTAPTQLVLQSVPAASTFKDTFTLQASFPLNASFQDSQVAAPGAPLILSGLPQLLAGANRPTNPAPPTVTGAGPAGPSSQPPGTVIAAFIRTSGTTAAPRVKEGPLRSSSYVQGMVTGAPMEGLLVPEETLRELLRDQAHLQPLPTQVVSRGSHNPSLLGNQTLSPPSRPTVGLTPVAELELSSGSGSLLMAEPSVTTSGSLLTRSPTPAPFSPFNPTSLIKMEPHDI
# Procedure, shortened: as §1
# ELK4 = biological target: T3, ELK4 (Homo sapiens, UniProt P28324-2 1-405); conditions: protein: recombinant; tags: N-terminal GST; dsDNA, one strand shown
# T3 sequence: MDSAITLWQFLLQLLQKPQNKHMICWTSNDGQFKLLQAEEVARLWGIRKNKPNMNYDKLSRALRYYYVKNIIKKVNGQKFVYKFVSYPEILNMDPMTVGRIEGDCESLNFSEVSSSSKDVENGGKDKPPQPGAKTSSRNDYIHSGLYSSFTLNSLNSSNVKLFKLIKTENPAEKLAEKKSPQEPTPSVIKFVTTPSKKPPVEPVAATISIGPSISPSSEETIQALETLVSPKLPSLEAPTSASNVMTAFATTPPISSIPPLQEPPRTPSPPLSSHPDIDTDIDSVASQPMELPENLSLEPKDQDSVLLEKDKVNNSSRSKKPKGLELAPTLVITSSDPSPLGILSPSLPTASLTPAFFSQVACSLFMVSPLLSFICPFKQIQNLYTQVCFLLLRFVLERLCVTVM
# Procedure, shortened: as §1
# ETV2 = biological target: T4, ETV2 (Homo sapiens, UniProt O00321 1-342); conditions: protein: recombinant; tags: N-terminal GST; dsDNA, one strand shown
# T4 sequence: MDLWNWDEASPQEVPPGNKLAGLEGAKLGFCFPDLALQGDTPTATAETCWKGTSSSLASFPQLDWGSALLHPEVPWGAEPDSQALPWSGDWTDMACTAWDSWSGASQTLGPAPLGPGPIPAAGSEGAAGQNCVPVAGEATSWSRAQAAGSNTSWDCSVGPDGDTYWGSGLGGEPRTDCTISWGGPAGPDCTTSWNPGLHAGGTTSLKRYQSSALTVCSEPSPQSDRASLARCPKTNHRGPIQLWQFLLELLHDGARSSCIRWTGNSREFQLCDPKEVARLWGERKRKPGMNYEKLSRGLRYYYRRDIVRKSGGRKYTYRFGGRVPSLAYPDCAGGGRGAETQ
# Procedure, shortened: as §1
# ELF3 = biological target: T5, ELF3 (Homo sapiens, UniProt P78545 1-371); conditions: protein: recombinant; tags: N-terminal GST; dsDNA, one strand shown
# T5 sequence: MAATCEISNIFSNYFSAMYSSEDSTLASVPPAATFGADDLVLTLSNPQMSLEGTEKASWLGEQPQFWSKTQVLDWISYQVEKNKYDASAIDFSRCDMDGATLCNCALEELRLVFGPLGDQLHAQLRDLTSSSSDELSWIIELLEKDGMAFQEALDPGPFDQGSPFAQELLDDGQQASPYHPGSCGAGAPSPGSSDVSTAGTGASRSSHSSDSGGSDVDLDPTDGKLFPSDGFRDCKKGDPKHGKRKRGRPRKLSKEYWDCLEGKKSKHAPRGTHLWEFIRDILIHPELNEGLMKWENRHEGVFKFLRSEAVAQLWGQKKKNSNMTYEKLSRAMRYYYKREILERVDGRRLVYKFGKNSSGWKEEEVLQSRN
# Procedure, shortened: as §1
# CRX = CRX (Homo sapiens, UniProt O43186 1-299); conditions: protein: recombinant; tags: N-terminal GST; dsDNA, one strand shown
# Chain of CRX (O43186 whole entry): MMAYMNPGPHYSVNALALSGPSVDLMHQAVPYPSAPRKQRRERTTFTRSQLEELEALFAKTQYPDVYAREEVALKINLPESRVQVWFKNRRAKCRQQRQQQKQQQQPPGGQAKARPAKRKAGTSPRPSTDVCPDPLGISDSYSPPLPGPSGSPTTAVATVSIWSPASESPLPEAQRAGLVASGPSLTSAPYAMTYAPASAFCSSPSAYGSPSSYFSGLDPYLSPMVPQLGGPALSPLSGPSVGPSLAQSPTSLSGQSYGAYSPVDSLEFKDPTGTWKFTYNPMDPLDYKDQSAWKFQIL
# Procedure, shortened: as §1
# ETV1 = ETV1 (Homo sapiens, UniProt P50549 1-477); conditions: protein: recombinant; tags: N-terminal GST; dsDNA, one strand shown
# Chain of ETV1 (P50549 whole entry): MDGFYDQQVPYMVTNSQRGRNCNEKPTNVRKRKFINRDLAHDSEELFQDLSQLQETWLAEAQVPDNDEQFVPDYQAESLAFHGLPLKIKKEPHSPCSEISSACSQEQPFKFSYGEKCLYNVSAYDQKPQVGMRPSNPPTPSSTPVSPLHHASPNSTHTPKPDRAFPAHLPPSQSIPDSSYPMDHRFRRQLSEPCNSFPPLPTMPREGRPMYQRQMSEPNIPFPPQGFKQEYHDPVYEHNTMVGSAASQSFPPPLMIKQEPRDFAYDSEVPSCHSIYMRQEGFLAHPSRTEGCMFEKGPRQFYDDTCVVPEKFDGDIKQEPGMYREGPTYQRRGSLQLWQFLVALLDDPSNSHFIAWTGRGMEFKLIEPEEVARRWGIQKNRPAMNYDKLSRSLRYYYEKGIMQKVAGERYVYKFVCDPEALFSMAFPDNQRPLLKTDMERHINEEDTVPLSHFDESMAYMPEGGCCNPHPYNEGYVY
# Procedure, shortened: as §1
# ERF = biological target: T6, ERF (Homo sapiens, UniProt P50548 1-548); conditions: protein: recombinant; tags: N-terminal GST; dsDNA, one strand shown
# T6 sequence: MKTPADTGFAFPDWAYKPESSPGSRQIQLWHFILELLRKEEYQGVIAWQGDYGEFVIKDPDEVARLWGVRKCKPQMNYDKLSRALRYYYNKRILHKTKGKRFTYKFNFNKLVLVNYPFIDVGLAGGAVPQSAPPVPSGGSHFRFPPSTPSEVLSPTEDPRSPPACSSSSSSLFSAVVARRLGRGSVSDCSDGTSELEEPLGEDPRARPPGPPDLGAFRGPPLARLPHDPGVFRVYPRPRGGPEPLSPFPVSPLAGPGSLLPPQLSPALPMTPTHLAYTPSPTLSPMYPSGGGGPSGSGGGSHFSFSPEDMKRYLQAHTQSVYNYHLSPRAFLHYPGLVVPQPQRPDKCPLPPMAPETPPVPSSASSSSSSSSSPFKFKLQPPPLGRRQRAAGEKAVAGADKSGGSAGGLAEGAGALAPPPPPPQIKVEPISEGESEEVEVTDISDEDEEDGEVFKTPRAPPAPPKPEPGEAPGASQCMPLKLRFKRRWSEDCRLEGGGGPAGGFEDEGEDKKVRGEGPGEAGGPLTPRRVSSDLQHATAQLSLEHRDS
# Procedure, shortened: as §1
# ETV3L = biological target: T7, ETV3L (Homo sapiens, UniProt Q6ZN32 1-361); conditions: protein: recombinant; tags: N-terminal GST; dsDNA, one strand shown
# T7 sequence: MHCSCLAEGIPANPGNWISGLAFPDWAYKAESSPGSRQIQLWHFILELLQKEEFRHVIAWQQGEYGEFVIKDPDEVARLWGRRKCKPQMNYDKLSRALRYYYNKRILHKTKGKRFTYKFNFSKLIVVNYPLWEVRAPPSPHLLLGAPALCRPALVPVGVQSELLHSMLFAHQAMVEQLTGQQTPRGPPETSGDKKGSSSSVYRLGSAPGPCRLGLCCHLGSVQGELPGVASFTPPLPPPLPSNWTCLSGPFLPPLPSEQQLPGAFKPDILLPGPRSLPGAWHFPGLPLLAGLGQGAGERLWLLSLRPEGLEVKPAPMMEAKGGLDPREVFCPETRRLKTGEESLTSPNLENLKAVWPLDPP
# Procedure, shortened: as §1
# ETS2 = biological target: T8, ETS2 (Homo sapiens, UniProt P15036 1-469); conditions: protein: recombinant; tags: N-terminal GST; dsDNA, one strand shown
# T8 sequence: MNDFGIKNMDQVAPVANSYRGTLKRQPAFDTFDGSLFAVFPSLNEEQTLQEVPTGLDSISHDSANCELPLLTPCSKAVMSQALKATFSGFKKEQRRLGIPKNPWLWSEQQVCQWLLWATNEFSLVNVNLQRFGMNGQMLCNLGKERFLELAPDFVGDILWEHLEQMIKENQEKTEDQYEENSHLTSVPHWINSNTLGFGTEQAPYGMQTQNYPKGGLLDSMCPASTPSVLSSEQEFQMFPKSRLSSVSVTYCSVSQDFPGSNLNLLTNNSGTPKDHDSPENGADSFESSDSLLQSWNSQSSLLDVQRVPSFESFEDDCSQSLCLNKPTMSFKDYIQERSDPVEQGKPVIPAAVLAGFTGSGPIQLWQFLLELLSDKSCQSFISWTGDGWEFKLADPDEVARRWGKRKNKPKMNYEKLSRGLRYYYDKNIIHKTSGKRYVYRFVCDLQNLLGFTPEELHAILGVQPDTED
# Procedure, shortened: as §1
# SPDEF = biological target: T9, SPDEF (Homo sapiens, UniProt O95238 1-335); conditions: protein: recombinant; tags: N-terminal GST; dsDNA, one strand shown
# T9 sequence: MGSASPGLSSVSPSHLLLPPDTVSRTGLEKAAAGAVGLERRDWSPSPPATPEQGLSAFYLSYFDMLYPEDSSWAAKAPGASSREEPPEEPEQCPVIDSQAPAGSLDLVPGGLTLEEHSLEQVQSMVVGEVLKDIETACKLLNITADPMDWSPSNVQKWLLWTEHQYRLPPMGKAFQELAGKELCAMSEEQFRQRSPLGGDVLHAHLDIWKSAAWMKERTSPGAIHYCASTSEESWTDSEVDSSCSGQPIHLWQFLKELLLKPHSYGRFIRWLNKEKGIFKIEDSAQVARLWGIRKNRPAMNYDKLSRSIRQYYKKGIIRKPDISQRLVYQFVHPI
# Procedure, shortened: as §1
# ETV7 = biological target: T10, ETV7 (Homo sapiens, UniProt Q9Y603 1-341); conditions: protein: recombinant; tags: N-terminal GST; dsDNA, one strand shown
# T10 sequence: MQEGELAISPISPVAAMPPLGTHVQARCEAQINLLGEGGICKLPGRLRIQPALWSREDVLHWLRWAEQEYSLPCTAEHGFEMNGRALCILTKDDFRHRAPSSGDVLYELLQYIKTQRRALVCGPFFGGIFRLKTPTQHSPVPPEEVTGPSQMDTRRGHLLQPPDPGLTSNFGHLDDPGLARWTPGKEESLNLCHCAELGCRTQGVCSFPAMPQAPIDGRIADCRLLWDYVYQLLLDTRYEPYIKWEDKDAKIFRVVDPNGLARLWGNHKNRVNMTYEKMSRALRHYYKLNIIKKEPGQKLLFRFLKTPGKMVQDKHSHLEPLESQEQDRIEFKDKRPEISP
# Procedure, shortened: as §1
# ELF5 = biological target: T11, ELF5 (Homo sapiens, UniProt Q9UKW6-2 1-255); conditions: protein: recombinant; tags: N-terminal GST; dsDNA, one strand shown
# T11 sequence: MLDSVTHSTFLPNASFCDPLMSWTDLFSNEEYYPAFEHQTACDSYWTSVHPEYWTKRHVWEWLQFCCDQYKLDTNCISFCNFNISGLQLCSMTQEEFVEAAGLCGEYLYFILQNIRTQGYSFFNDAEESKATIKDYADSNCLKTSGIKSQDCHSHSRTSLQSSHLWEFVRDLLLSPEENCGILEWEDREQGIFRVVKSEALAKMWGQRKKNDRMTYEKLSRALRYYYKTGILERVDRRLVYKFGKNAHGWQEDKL
# Procedure, shortened: as §1
# ETV3 = biological target: T12, ETV3 (Homo sapiens, UniProt P41162-2 1-143); conditions: protein: recombinant; tags: N-terminal GST; dsDNA, one strand shown
# T12 sequence: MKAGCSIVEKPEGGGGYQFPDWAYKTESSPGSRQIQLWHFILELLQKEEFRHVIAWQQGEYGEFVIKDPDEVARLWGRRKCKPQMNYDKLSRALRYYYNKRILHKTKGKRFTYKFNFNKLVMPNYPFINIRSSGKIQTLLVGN
# Procedure, shortened: as §1
# ETV6 = ETV6 (Homo sapiens, UniProt P41212 1-452); conditions: protein: recombinant; tags: N-terminal GST; dsDNA, one strand shown
# Chain of ETV6 (P41212 whole entry): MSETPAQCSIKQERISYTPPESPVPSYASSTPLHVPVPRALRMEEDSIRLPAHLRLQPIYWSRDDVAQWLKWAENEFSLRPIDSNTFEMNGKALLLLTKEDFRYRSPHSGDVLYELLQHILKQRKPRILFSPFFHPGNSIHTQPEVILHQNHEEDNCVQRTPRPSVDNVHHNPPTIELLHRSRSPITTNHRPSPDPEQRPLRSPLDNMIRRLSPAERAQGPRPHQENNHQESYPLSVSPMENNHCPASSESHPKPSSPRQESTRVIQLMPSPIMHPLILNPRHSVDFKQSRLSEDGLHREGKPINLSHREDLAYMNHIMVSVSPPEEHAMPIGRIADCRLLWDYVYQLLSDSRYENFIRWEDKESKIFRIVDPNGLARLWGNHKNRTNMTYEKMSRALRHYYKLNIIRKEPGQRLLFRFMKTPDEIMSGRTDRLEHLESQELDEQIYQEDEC
# Procedure, shortened: as §1
sequence,measurement,setting,value
TCACGC,binding signal,FEV,"1.18 fold enrichment (6-mer frequency, TF over GST control)"
same,binding signal,ETV5,"1.15 fold enrichment (6-mer frequency, TF over GST control)"
same,binding signal,HSF1,"1.08 fold enrichment (6-mer frequency, TF over GST control)"
same,binding signal,SPIC,"1.25 fold enrichment (6-mer frequency, TF over GST control)"
same,binding signal,ELF4,"1.16 fold enrichment (6-mer frequency, TF over GST control)"
same,binding signal,ELK4,"1.34 fold enrichment (6-mer frequency, TF over GST control)"
same,binding signal,ETV2,"1.26 fold enrichment (6-mer frequency, TF over GST control)"
same,binding signal,ELF3,"1.35 fold enrichment (6-mer frequency, TF over GST control)"
same,binding signal,CRX,"1.02 fold enrichment (6-mer frequency, TF over GST control)"
same,binding signal,ETV1,"1.13 fold enrichment (6-mer frequency, TF over GST control)"
same,binding signal,ERF,"1.26 fold enrichment (6-mer frequency, TF over GST control)"
same,binding signal,ETV3L,"1.2 fold enrichment (6-mer frequency, TF over GST control)"
same,binding signal,ETS2,"1.11 fold enrichment (6-mer frequency, TF over GST control)"
same,binding signal,SPDEF,"1.12 fold enrichment (6-mer frequency, TF over GST control)"
same,binding signal,ETV7,"1.16 fold enrichment (6-mer frequency, TF over GST control)"
same,binding signal,ELF5,"1.15 fold enrichment (6-mer frequency, TF over GST control)"
same,binding signal,ETV3,"1.07 fold enrichment (6-mer frequency, TF over GST control)"
same,binding signal,ETV6,"1.15 fold enrichment (6-mer frequency, TF over GST control)"
